LMNA splice mod = qHTS Assay for Modulators of Lamin A Splicing; HeLa LMNA splicing GFP/RFP minigene ratio, 48 h; Potency, µM (titrated, usually from 46.1 µM), without a hit: at the top dose ratio change, negative = inhibition, usual class: inhibitors; 200,000 tested, 0.01% active; active = well fitted inhibition curve with a large enough effect in the signal ratio, with a control signal flat, not every such curve was filed as active; inconclusive = small, poorly fitted or top-dose-only effect, or effect the other way, or a change in a side signal; the % refers to the signal ratio; note: potency is the fitted concentration of half-maximal effect
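S3 HeLa stable clones carrying a lamin A-EGFP splicing minigene plus DsRed2 were seeded at 600 cells/well in Opti-MEM with 2% FBS, pin-dosed and incubated 48 h at 37°C. Acumen cytometry (488 nm) gave the GFP/RFP total-intensity ratio.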
IMPase inh = qHTS Assay for Identifying the Cell-Membrane Permeable IMPase Inhibitors | Inositol monophosphatase 1 (Rattus norvegicus), P97697 | 120,000 tested, under 10 active | AID 901, 2007 | inhibition (IP1 accumulation), % at 46.1 µM | CHO-M1 cells, IP1 accumulation, HTRF TR-FRET ratio; active = well fitted curve in the direction sought with a large enough effect in the signal ratio, not every such curve was filed as active; inconclusive = small, poorly fitted or top-dose-only effect, or a change in a side signal; inactive = no such curve, though single readings can be large or run the other way; the % refers to the signal ratio;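 note: cells stimulated with carbachol in lithium chloride buffer; plate controls were DMSO basal wells for no effect and reference inhibitor wells for full effect; higher means more IMPase inhibition seen as more IP1 and lower FRET ratio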
Target sequence (P97697 whole entry, looked up): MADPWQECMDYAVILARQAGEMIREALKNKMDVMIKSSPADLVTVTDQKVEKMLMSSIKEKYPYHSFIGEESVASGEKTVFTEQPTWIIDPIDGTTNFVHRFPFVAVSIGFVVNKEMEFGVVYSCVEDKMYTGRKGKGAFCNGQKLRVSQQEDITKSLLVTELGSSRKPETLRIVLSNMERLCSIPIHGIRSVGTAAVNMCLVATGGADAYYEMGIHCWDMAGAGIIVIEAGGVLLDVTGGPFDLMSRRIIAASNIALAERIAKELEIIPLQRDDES
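Elevated IP1 in lysates lowers TR-FRET signal (665/620 ratio and 620 channel reported). Cells were CHO-M1, given carbachol (50 uM as added) plus 50mM LiCl, pH 7.4, 30 min, 37C; compounds titrated up to 46 uM; AC50 by Hill equation.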
ALDH1A1 block = qHTS Assay for Inhibitors of Aldehyde Dehydrogenase 1 (ALDH1A1); Aldehyde dehydrogenase 1A1 (Homo sapiens), P00352; Purified ALDH1A1, NADH fluorescence, propionaldehyde substrate; Potency, µM (doses to about 75.3 µM), for inactives: at the highest dose activity, negative = inhibition, usual class: inhibitors; 220,000 tested, 7.3% active; AID 1030, 2008;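 note: potency is the fitted concentration of half-maximal effect; plate controls were no enzyme wells and a reference inhibitor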
HPGD block = qHTS Assay for Inhibitors of HPGD (15-Hydroxyprostaglandin Dehydrogenase); 15-hydroxyprostaglandin dehydrogenase [NAD(+)] (Homo sapiens), P15428; purified HPGD, NADH fluorescence kinetic, PGE2 substrate; Potency, µM, without a hit: at the top dose activity change, negative = inhibition, actives largely listed as inhibitors; 150,000 tested, 4.3% active; note: potency is the fitted concentration of half-maximal effect
Target sequence (P15428 whole entry, looked up): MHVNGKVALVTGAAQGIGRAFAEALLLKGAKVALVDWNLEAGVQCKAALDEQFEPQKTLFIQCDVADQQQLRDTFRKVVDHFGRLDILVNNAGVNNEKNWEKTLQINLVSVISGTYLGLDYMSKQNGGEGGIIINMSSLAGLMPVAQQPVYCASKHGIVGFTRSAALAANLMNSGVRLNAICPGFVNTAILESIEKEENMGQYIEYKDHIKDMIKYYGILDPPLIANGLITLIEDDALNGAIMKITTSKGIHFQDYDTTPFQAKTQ
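20 nM HPGD preincubated 15 min at room temperature with compound in 50 mM Tris-HCl pH 8, 0.01% Tween 20. Started with 1 mM NAD+ and 30 uM prostaglandin E2; NADH fluorescence (360/450 nm) read 5 times over 30-s intervals, last minus first.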
KinaseGlo FLuc = Counterscreen for Luciferase (Kinase-Glo TM) Inhibition; Luciferin 4-monooxygenase (Photuris pensylvanica), Q27757; Kinase-Glo luciferase, ATP luminescence, 8 min; Potency, µM (doses to about 38.3 µM), inactives show top-dose activity change, negative = inhibition, actives largely listed as inhibitors; 200,000 tested, 0.28% active; active = well fitted inhibition curve with a large enough effect; inconclusive = small, poorly fitted or top-dose-only effect; note: potency is the fitted concentration of half-maximal effect; nearly all actives have a fitted effect of over 60% in size
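Compound is pinned into ATP-containing buffer (10 uM ATP, imidazole pH 7.2, 7 mM MgCl2). Kinase-Glo luciferase reagent is then added. Light output is recorded following an 8-min room-temperature incubation.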
PNC inhibitor = High Content Assay for Compounds that inhibit the Assembly of the Perinucleolar Compartment. 140,000 tested, 3.1% active. PC3M PTB-GFP, PNC prevalence imaging, 16 h; stronger effect = lower value. activity change (PNC), negative = inhibition, % at 10 µM;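 active = readout at or below -70, meaning at least 70% loss of cells showing the perinucleolar compartment, a nuclear body marking cancer cells; inconclusive = readout between -30 and a set limit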;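 note: plate controls were DMSO wells for no effect and camptothecin positive control wells for full effect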
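PC3M cells stably expressing PTB-GFP, 750–1000 cells/well, treated 16 h at 37 °C with compound (23 nl of library stock), in duplicate. After paraformaldehyde fixation and Hoechst stain, imaged at 20x; PNC prevalence scored by image analysis.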
An asterisk follows results filed as active; ? = inconclusive; / = no result given; [ ] = another dose, or the depositor's remark. Most compounds without a hit are left out; they make up all but 10% or so of the library. Unless noted, calls come from the whole dose curve; as a rule, active = well fitted inhibition curve with a large enough effect (not every such curve was filed as active); inconclusive = small, poorly fitted or top-dose-only effect, or another doubt; inactive = no such curve, though single readings can be large or run the other way. Unless noted, % is set by controls: 0 for no effect and ±100 for the full control effect.

SMILES	LMNA splice mod	IMPase inh	ALDH1A1 block	HPGD block	KinaseGlo FLuc	PNC inhibitor
COc1cccc(-c2cc(C(=O)N3CCc4ccccc4C3)no2)c1	-13.7%	0.6	?	20µM*	4.4%	?
COc1cc(OC)cc(C(=O)Nc2ccc(-c3nc4cc(C(C)C)ccc4o3)cc2)c1	/	-6.4	/	/	/	/
Cc1ccc2cc(COC(=O)c3ccco3)c(=O)[nH]c2c1	-2.1%	-1.2	?	-19.8%	-2.2%	7.0
COc1ccc(OC)c(N(CC(=O)Nc2cccnc2)S(=O)(=O)c2ccccc2)c1	0.0%	5.1	-7.6%	7.94µM*	-1.3%	5.3
COc1ccc(OCc2cccc(C(=O)NN)c2)cc1	?	/	0.316µM*	-16.1%	-11.0%	?
Cc1csc2c(N3CCN(C(=O)c4ccc(C(C)(C)C)cc4)CC3)ncnc12	/	/	15.8µM*	/	/	/
Cc1nccn1-c1ccc(C=O)cc1	5.7%[46 µM]	/	20µM*	/	0.2%	/
Cc1ccc(-n2c(SCC(=O)NCCN3C(=O)CSC3=O)nnc2-c2ccccc2)cc1	4.9%	/	1.4%	-8.1%	-3.9%	31.3
CCOC(=O)c1c(-c2ccc(-c3ccccc3)cc2)csc1NC(=O)C1C2CCC(O2)C1C(=O)O (centres undefined)	13.3%	4.4	?	14.1µM*	-2.7%	-16.7
Cc1ccccc1OCCC(=O)OCC(=O)Nc1cc(S(=O)(=O)N2CCOCC2)ccc1Cl	-4.8%[46 µM]	/	2.51µM*	/	-0.6%	/
CCn1c(N)c(C(=O)NCc2cccnc2)sc1=S	-0.7%	-2.9	1.2%	-6.4%	3.2%	35.8
CCOc1ccc(-c2nn(-c3ccccc3)cc2/C=C2\SC(=S)N(C3CCS(=O)(=O)C3)C2=O)cc1 (centres undefined)	-6.4%	2.8	3.9%	-3.6%	-1.7%	-1.1
COc1ccc(NC(=O)CSc2nnc(-c3ccccc3C)n2N)cc1	?	?	12.6µM*	?	-6.4%	-13.4
CN1C(=O)C(=O)N(CC(=O)N2CCc3ccccc32)C1=O	4.6%	-13.7	-2.8%	-20.1%	3.3%	20.0
Cc1nn(C)c(C)c1S(=O)(=O)NC1CCCc2ccccc21 (centres undefined)	-3.1%	-13.0	3.8%	-7.8%	-7.5%	-7.0
CN(C)S(=O)(=O)N(CC(=O)NCCSCc1c(F)cccc1Cl)c1ccccc1	/	-1.0	/	/	/	/
COc1ccccc1CNC(=O)c1cccc(-c2ccccc2OC)n1	/	/	31.6µM*	7.94µM*	1.2%[39.9 µM]	/
C/C(Cn1cnc([N+](=O)[O-])n1)=N/NC(=O)COc1ccccc1Cl	-15.4%	/	14.1µM*	-5.8%	1.6%	-4.4
Cc1ccc(S(=O)(=O)CCN2CCN(c3ccccn3)CC2)cc1	/	/	12.6µM*	/	/	/
CC(=O)Nc1ccc(S(=O)(=O)NCCNc2ccccc2[N+](=O)[O-])cc1	/	/	4.47µM*	/	4.3%	/
O=C(O)CC(NC(=O)Cc1ccccc1)c1cc([N+](=O)[O-])ccc1Cl (centres undefined)	?	/	-3.7%	/	1.8%	/
COc1ccccc1CNC(=O)C(C)n1c(=O)cc(C(F)(F)F)c2c(C)nn(C)c21 (centres undefined)	7.6%[46 µM]	/	/	/	/	/
CC(C)(C)C(=O)N1CCN(c2ccc(Cl)cc2[N+](=O)[O-])CC1	?	/	-2.6%	-13.9%	-5.1%	-1.2
Clc1cccc(OCCN2CCOCC2)c1	5.5%	-1.0	-11.2%	5.5%	9.1%	-4.9
O=C(O)COc1ccc(OCCNC[C@H](O)COc2ccccc2)cc1	/	/	9.1%	/	/	/
NCCSS(=O)(=O)CCN	/	/	?	?	1.0%[7.66 µM]	/
Cc1cccc2cc(CN(CCN(C)C)C(=S)Nc3ccccc3)c(=O)[nH]c12	-15.0%	2.4	?	-3.6%	3.1%	-99.3*
